Drawing on PubChem BioAssay AID493036 (Sanford-Burnham Center for Chemical Genomics, 2011), this text covers cell count and activation for 41 compounds.

Hit rate of the full screen: of about 330,000 compounds, about 560 (0.17%) were called active. The sample holds actives, similar compounds and a random draw of the others, so the mix is not that of the screen.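 The calls were made as follows: active = activation at or above 40% of the spot to cytoplasm intensity ratio, with at least 20 cells analyzed; inconclusive = wells under 20 cells, flagged as cytotoxic or low count; inactive = the rest.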

Assay [1] is described as follows: agonists of human NTR1, primary screen, imaging, U2OS cells, beta-arrestin-GFP, high content (AID 493036).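 As to activation: 0% = DMSO without peptide and 100% = 100 nM NTR1 peptide.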 To be noted: NTR1-U2OS beta-arrestin-GFP spot imaging, agonist mode; measured here: cell count, cytotoxicity flag; at 20 µM.
The target of assay [2] is Neurotensin receptor type 1 (Homo sapiens) (UniProt P30989). The description is as above. To be noted: NTR1-U2OS beta-arrestin-GFP spot imaging, agonist mode; at 20 µM; stronger effect = higher value.
Sequence of Neurotensin receptor type 1 (Homo sapiens) (P30989 whole entry, looked up): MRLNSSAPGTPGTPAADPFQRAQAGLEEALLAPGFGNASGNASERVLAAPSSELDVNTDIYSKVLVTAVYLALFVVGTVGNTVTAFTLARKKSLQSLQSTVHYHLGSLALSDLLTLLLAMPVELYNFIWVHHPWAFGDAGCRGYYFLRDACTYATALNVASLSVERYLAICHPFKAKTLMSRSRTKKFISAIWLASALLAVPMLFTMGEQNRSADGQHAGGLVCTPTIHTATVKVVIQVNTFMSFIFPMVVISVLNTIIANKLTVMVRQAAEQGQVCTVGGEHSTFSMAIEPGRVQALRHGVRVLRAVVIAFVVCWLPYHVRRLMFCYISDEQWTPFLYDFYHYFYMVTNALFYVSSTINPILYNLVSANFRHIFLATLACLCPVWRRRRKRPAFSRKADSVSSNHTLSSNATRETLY

In assay [1], `CCOc1ccccc1NC(=O)Cn1nnc(C(=O)NCc2cccs2)c1N` registered a cell count of 61 cells. Also, in assay [2], the activation was 1.8% (inactive).
For `FC(F)(F)Oc1ccc(-c2cn3cccnc3n2)cc1` the same measures were 36 cells and 3.1% (inactive).
Consider `CCOC(=O)/C(=N\Nc1ccccc1[N+](=O)[O-])c1csc(Nc2ccccc2)n1`, for which the cell count in assay [1] was 59 cells. Also, the activation in assay [2] is 12.7% (inactive).
`CC(C)(C)OC(=O)NCCCCCNC(=O)c1[nH]cnc1C(=O)Nc1nccs1` came in with a cell count in assay [1] of 56 cells. Further, the activation in assay [2] is 2.3% (inactive).
For `CC(Oc1ccccc1)C(=O)Nc1oc(-c2ccco2)c(-c2ccco2)c1C#N` (configuration not stated) the same measures were 69 cells and -1.6% (inactive).
For `Nc1nc(Nc2ccccc2F)nc(NC2CCCCC2)c1[N+](=O)[O-]` the same measures were 83 cells and 43.1% (active).
Taken in the same sequence, the figures for `C=CCNc1nc(N)c([N+](=O)[O-])c(NC2CCCCC2)n1` were 87 cells and 5.1% (inactive).
Take `COc1ccc(Cc2nnc(N/N=C/c3ccccc3O)[nH]c2=O)cc1OC`: the cell count in assay [1] amounted to 65 cells. Moreover, the activation in assay [2] is 0% (inactive).
Regarding `CC1(C)Cc2ccccc2-c2nc(CN3CCOCC3)[nH]c(=O)c21`, the cell count in assay [1] is 89 cells. Also, the activation in assay [2] is -0.1% (inactive).
Compound `CCOC(=O)c1cnc(SCC(=O)Nc2ccccc2C(=O)OC)nc1N` yielded a cell count in assay [1] of 88 cells. The activation in assay [2] is -1.8% (inactive).
For `CC1=C(C(N)=O)C(c2ccc(Br)cc2)n2ncnc2N1` (configuration not stated) the same measures were 82 cells and -1.6% (inactive).
Taken in the same sequence, the figures for `CN(C)/C=C(/C(=O)c1ccc(F)cc1)S(=O)(=O)c1ccc(F)cc1` were 51 cells and -0.1% (inactive).
For `CC(C)Nc1nnc(SCC(=O)/C=C2\N(C)c3ccccc3C2(C)C)s1` the same measures were 54 cells and 0% (inactive).
`Cc1ccc(Nc2nc(-c3ccc(O)cc3O)cs2)nc1`: in assay [1], the cell count was found to be 37 cells. Also, the activation in assay [2] is 18.9% (inactive).
For `CNC[C@H](CC1CCCCC1)NC[C@H](NCCC1CCCC1)[C@H](C)O` the same measures were 59 cells and 4.7% (inactive).
Taken in the same sequence, the figures for `COc1ccc(CC(NC(C)=O)C(=O)N2CCN(C(=O)Nc3cccc(Cl)c3)CC2)cc1OC` (configuration not stated) were 63 cells and -0.5% (inactive).
In assay [1], `CCc1ccccc1NC(=O)/C(=C/c1ccccc1)c1ccccc1` came in with a cell count of 63 cells. The activation in assay [2] was 6.1% (inactive).
In turn, `Nc1nc(NCC2CCCO2)nc(Nc2ccccc2F)c1[N+](=O)[O-]` (configuration not stated) showed a cell count in assay [1] of 40 cells. Besides, the activation in assay [2] was 0.5% (inactive).
Regarding `O=C(Nc1ccc2c(c1)CCC2)c1ccc(Br)s1`, the cell count in assay [1] is 65 cells. Besides, the activation in assay [2] was 4.4% (inactive).
On to `Cc1ccc(-n2c(SCC(=O)NCc3ccc4c(c3)OCO4)nnc2-c2cccnc2)c(C)c1`, for which the cell count in assay [1] stood at 50 cells. Also, in assay [2], the activation was -0.8% (inactive).
`Oc1ccc(-c2nnc(Nc3ccccc3)c3ccccc23)cc1` came in with a cell count in assay [1] of 62 cells. For the same compound, the activation in assay [2] is -0.2% (inactive).
For `COc1cc(/C=C2/C(=O)ON=C2C)ccc1OCc1cccc(F)c1` the same measures were 41 cells and 5.9% (inactive).
As for `N#CC1(NC(=O)COc2ccc3oc4ccccc4c3c2)CCCCC1`, the cell count in assay [1] is 33 cells. The activation in assay [2] was 0.8% (inactive).
For `CN(C(=O)c1cccc(NC(=O)C2CCN(C(=O)OC(C)(C)C)CC2)c1)C1CCC1` the same measures were 52 cells and -0.7% (inactive).
Taken in the same sequence, the figures for `FC(F)(F)c1cccc(-c2nc(COc3ccc(Cl)cc3Cl)no2)c1` were 40 cells and -2% (inactive).
`Cc1ccccc1C(=O)N1CCC(C(=O)Oc2ccc(C#N)cc2)CC1`: the cell count in assay [1] is 77 cells. In assay [2], the activation is 0.9% (inactive).
For `CC(C)C(C)(C#N)NC(=O)CSc1nc2scc(-c3ccccc3)c2c(=O)[nH]1` (configuration not stated) the same measures were 65 cells and 6.5% (inactive).
Taken in the same sequence, the figures for `O=C(N/N=C/c1ccccn1)c1cccc(NC(=O)c2ccc(Cl)cc2)c1` were 56 cells and 2.8% (inactive).
The compound `Cc1ccccc1OCc1nnc(SCC(=O)N2c3ccccc3Sc3ccc(Cl)cc32)o1` came in with a cell count in assay [1] of 65 cells. In addition, the activation in assay [2] is 4.7% (inactive).
For the compound `Nc1c(-c2ccc(F)cc2)cnc2ncnn12`, the cell count in assay [1] amounted to 91 cells. For the same compound, the activation in assay [2] was -0.2% (inactive).
For `Cc1cc2c(cc1C)N(C(=O)CN1C(=O)c3ccccc3C1=O)C(C)(C)c1ssc(=S)c1-2` the same measures were 52 cells and 23.8% (inactive).
For `CCCCCCSc1ccc(-c2nc3ccc(Cl)cn3c2NCc2ccccc2)cc1` the same measures were 65 cells and -1.8% (inactive).
Compound `Cc1coc(C)c1C(=O)CC1(O)C(=O)N(C)c2ccc(Cl)cc21` (configuration not stated) gave a cell count in assay [1] of 91 cells. Further, the activation in assay [2] is -1% (inactive).
In turn, `COc1cccc(/C=N/Nc2cc(C)nc(-c3ccccc3O)n2)c1O` registered a cell count in assay [1] of 51 cells. Also, the activation in assay [2] is 46.3% (active).
Consider `Cc1ccc(S(=O)(=O)N2CCOCC2)cc1NC(=O)COC(=O)c1cnccn1`, for which the cell count in assay [1] worked out at 51 cells. In addition, the activation in assay [2] is -0.4% (inactive).
Compound `Cc1cccc(-n2c(=O)c3c(C)c(C)sc3n(CC(N)=O)c2=O)c1` yielded a cell count in assay [1] of 70 cells. In assay [2], the activation was 0.5% (inactive).
Taken in the same sequence, the figures for `O=C(O)c1cccc(N=NN2CCCCCC2)c1` were 47 cells and 0.2% (inactive).
For `Cc1ccc(C(=O)N/C(=C\c2cn(S(=O)(=O)N(C)C)c3ccccc23)C(=O)N2CCCC2)cc1` the same measures were 61 cells and 1.6% (inactive).
For `O=C(N/N=C/c1c(Cl)[nH]c2ccccc12)c1sc2ccccc2c1Cl` the same measures were 73 cells and 41.9% (active).
`N#CCSc1nc2c(c(=O)n1Cc1ccccc1)C1(CCCC1)Cc1ccccc1-2`: the cell count in assay [1] is 47 cells. In addition, in assay [2], the activation was 3.2% (inactive).
Turning to `CC1(C)Cc2ccccc2-c2[nH]c(=S)[nH]c(=O)c21`, in assay [1], the cell count worked out at 53 cells. Further, the activation in assay [2] was 0.3% (inactive).
